The results in this text go back to ChEMBL document CHEMBL1961873, “Compounds: GSK PKIS; Assays: Nanosyn kinase panel” (2012).

Experiment [1] addresses T1, Inhibitor of nuclear factor kappa-B kinase subunit epsilon (Homo sapiens) (UniProt Q14164).
T1 sequence (whole entry): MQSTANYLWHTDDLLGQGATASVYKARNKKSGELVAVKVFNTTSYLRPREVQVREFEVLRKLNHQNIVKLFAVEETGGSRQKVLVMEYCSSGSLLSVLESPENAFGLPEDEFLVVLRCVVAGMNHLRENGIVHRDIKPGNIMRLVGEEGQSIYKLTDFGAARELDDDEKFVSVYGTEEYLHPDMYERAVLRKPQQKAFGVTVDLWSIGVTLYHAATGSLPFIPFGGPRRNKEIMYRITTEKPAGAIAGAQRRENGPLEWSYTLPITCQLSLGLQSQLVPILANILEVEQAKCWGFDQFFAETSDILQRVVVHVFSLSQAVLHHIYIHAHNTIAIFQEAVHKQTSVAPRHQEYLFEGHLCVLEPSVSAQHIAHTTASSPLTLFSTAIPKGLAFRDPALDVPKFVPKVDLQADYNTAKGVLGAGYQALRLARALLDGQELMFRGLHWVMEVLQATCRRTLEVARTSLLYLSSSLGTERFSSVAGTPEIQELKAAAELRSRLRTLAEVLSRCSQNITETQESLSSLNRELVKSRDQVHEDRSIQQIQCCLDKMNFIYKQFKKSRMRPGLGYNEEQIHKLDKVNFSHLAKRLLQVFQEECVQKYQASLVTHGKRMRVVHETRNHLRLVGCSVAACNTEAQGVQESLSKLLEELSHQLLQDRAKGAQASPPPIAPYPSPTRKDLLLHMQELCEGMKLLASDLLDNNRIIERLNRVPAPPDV
As to conditions: at 1 µM.

Experiment [2] deals with T2, Serine/threonine-protein kinase Nek1 (Homo sapiens) (UniProt Q96PY6).
T2 sequence (whole entry): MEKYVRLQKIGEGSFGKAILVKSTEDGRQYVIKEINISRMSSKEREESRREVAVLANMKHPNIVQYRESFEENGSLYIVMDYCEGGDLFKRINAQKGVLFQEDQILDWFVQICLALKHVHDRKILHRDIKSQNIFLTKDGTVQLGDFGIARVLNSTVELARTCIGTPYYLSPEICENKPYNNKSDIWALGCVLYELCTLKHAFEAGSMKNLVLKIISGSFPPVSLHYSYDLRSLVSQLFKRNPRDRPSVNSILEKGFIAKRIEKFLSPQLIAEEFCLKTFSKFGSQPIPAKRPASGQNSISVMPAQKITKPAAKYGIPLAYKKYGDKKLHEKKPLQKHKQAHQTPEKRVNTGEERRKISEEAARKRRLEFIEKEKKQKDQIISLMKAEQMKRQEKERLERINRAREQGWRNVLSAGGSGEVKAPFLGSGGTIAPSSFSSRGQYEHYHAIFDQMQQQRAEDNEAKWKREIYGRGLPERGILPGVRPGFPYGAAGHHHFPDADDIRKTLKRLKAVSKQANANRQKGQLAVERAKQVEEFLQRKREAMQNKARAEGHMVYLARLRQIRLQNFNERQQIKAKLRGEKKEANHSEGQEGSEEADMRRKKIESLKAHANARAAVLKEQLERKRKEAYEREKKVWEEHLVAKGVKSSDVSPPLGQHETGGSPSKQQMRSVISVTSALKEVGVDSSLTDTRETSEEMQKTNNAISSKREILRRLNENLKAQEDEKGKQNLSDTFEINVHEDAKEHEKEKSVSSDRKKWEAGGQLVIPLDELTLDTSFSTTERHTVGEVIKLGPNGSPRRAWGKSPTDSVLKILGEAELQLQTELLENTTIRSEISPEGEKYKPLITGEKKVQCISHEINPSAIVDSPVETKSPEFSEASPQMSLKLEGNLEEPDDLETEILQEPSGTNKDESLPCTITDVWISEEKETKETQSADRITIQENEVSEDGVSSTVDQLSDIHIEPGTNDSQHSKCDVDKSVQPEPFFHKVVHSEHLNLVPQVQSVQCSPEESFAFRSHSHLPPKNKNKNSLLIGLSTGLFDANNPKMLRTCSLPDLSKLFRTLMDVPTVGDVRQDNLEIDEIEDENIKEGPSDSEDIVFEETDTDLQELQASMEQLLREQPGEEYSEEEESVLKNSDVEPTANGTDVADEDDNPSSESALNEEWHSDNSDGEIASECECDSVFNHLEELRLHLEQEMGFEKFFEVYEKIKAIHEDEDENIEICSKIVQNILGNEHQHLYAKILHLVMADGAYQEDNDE
The following applies: at 0.1 µM.

Experiment [3] has as its target T2, Serine/threonine-protein kinase Nek1 (Homo sapiens). The following applies: at 1 µM.
The target in experiment [4] is T3, Serine/threonine-protein kinase Nek2 (Homo sapiens) (UniProt P51955).
T3 sequence (whole entry): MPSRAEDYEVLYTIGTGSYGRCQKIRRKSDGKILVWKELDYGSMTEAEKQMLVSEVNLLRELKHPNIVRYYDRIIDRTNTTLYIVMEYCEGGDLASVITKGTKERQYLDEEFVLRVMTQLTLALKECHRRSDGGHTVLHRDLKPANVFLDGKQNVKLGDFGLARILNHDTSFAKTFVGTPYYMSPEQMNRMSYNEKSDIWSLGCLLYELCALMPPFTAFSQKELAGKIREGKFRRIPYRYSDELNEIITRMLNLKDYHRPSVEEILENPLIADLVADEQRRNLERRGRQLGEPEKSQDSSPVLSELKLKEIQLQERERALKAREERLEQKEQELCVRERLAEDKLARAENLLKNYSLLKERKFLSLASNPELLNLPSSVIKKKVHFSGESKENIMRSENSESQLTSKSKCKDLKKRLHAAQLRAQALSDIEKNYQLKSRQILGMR
As to conditions: at 0.1 µM.

Experiment [5] addresses T3, Serine/threonine-protein kinase Nek2 (Homo sapiens). As to conditions: at 1 µM.
For experiment [6], the target named is Serine/threonine-protein kinase Nek6 (Homo sapiens) (UniProt Q9HC98). The following applies: at 0.1 µM.
Experiment [7] has the same target. The following applies: at 1 µM.
The target in experiment [8] is Serine/threonine-protein kinase Nek7 (Homo sapiens) (UniProt Q8TDX7). The following applies: at 0.1 µM.
Experiment [9] has the same target. The following applies: at 1 µM.
In experiment [10] the target is T4, Serine/threonine-protein kinase Nek9 (Homo sapiens) (UniProt Q8TD19).
T4 sequence (whole entry): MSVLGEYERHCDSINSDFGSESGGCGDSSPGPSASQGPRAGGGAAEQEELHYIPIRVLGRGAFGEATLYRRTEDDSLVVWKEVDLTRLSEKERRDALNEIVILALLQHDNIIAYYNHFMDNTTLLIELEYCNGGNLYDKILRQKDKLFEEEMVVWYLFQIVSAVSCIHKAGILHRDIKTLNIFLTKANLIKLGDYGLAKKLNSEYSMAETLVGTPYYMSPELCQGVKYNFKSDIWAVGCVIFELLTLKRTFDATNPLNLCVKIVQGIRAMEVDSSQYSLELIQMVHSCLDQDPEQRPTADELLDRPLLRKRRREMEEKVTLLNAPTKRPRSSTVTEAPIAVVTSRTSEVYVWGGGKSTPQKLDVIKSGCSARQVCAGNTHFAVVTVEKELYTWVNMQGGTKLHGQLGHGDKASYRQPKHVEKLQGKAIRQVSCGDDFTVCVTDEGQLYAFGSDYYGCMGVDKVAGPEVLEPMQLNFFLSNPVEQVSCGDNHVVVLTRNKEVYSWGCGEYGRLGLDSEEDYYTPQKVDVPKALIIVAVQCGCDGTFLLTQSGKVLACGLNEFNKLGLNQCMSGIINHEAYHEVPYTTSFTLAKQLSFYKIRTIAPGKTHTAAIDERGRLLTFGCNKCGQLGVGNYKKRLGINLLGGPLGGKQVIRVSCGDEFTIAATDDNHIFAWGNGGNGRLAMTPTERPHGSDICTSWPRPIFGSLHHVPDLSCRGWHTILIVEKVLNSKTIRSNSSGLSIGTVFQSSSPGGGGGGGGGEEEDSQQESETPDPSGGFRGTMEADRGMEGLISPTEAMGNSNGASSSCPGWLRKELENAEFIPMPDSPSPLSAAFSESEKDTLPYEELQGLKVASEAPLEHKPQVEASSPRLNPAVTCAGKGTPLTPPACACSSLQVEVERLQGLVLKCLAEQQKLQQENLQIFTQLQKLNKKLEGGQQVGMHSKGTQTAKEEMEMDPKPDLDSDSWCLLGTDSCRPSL
The following applies: at 0.1 µM.

Experiment [11] concerns the target T4, Serine/threonine-protein kinase Nek9 (Homo sapiens). The following applies: at 1 µM.
In experiment [12] the target is Serine/threonine-protein kinase PLK1 (Homo sapiens) (UniProt P53350). As to conditions: at 0.1 µM.
For experiment [13] the target is unchanged. The following applies: at 1 µM.
For experiment [14], the target named is T5, Dual specificity protein kinase TTK (Homo sapiens) (UniProt P33981).
T5 sequence (whole entry): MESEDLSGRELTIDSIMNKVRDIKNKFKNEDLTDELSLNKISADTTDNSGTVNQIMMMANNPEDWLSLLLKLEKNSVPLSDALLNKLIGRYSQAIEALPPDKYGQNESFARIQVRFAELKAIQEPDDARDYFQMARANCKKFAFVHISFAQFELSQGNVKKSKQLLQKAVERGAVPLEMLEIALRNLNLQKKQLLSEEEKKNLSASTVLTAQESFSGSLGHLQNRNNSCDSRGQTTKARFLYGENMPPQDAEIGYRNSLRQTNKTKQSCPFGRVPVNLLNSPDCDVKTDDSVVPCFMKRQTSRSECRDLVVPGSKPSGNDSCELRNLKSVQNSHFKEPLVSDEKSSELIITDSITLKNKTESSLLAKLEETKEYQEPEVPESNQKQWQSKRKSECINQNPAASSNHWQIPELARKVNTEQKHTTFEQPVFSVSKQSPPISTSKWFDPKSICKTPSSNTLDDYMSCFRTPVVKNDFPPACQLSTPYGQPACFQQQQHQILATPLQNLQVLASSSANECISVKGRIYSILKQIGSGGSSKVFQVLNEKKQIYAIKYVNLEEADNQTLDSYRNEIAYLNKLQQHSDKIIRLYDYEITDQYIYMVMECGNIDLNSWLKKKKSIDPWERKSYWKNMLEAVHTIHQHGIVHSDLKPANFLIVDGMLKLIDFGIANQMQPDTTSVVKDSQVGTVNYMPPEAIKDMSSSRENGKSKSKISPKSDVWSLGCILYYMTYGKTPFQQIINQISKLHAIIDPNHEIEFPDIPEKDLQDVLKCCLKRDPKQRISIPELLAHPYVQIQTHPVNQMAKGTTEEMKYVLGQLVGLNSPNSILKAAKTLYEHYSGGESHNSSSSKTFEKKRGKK
As to conditions: at 0.1 µM.

For experiment [15], the system named is T6, Receptor-type tyrosine-protein kinase FLT3 (Homo sapiens), P36888 [D835Y].
T6 sequence (whole entry): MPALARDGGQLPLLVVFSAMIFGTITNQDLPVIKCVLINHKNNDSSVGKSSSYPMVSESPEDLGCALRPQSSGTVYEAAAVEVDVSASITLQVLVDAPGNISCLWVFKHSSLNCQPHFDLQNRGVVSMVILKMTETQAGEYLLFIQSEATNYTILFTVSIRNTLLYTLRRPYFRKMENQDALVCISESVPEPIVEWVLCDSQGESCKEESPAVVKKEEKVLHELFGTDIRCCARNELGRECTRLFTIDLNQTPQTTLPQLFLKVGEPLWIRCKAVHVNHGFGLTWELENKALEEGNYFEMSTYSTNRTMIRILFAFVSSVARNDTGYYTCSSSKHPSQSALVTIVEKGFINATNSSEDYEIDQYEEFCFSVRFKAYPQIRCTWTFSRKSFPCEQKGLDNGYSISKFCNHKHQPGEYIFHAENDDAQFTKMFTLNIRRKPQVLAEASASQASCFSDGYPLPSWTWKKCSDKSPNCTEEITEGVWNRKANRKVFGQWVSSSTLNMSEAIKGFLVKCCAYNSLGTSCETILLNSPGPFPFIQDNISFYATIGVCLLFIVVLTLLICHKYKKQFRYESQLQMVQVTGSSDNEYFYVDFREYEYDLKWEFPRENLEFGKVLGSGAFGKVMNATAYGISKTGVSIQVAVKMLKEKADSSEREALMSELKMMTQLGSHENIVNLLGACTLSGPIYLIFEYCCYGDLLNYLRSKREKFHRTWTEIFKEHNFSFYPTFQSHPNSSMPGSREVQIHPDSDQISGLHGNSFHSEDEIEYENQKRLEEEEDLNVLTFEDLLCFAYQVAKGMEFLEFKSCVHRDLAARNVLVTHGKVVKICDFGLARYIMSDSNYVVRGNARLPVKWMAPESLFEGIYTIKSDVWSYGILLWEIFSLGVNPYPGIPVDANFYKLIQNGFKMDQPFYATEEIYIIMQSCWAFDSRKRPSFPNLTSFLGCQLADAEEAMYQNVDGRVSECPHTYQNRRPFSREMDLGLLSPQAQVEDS
As to conditions: at 1 µM.

The target in experiment [16] is Vascular endothelial growth factor receptor 3 (Homo sapiens) (UniProt P35916). As to conditions: at 0.1 µM.
The target is the same in experiment [17]. As to conditions: at 1 µM.
Experiment [18] deals with Macrophage colony-stimulating factor 1 receptor (Homo sapiens) (UniProt P07333). The following applies: at 0.1 µM.
Experiment [19] has the same target. As to conditions: at 1 µM.
Experiment [20] deals with Tyrosine-protein kinase Fyn (Homo sapiens) (UniProt P06241). The following applies: at 0.1 µM.
Tyrosine-protein kinase Fyn (Homo sapiens), sequence (P06241 2-537 limits assumed): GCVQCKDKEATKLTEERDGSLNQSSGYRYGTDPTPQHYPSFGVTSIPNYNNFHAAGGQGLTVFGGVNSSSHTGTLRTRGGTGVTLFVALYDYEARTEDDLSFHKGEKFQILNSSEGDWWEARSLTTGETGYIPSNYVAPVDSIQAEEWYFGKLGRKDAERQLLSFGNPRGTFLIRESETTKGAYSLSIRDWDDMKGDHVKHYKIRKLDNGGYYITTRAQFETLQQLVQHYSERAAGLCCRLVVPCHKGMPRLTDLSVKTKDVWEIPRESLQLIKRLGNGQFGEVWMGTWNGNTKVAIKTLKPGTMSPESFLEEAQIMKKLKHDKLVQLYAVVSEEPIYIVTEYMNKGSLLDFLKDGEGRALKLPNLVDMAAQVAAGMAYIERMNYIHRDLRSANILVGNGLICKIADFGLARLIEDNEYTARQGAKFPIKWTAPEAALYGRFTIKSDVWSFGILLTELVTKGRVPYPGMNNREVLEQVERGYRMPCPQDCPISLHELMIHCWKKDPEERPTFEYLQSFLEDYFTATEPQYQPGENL

Serine/threonine-protein kinase Nek6 (Homo sapiens), sequence (Q9HC98 whole entry): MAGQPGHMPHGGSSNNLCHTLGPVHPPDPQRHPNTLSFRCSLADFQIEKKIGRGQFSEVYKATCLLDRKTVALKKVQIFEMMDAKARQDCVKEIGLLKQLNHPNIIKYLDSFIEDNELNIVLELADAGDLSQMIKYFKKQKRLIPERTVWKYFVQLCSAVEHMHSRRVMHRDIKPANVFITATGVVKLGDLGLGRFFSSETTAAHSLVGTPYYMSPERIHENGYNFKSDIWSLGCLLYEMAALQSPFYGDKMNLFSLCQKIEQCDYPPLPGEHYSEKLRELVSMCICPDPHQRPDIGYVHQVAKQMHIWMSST
Serine/threonine-protein kinase PLK1 (Homo sapiens), sequence (P53350 whole entry): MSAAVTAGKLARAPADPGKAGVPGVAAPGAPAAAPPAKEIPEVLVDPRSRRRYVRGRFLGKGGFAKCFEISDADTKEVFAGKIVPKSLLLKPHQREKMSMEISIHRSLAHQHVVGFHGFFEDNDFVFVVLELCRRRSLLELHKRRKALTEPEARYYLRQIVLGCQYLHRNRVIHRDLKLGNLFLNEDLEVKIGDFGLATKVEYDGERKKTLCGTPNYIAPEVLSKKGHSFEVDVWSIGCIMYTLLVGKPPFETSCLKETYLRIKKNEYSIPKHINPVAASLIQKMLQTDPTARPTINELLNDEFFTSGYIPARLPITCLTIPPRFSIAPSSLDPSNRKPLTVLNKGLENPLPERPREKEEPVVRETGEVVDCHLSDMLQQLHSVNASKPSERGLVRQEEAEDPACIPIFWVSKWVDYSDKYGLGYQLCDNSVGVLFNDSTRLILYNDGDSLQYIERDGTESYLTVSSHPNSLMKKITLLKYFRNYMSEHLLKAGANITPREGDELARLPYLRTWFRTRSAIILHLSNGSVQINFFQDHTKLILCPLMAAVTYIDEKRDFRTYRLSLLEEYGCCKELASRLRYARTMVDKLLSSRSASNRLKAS
Vascular endothelial growth factor receptor 3 (Homo sapiens), sequence (P35916 whole entry): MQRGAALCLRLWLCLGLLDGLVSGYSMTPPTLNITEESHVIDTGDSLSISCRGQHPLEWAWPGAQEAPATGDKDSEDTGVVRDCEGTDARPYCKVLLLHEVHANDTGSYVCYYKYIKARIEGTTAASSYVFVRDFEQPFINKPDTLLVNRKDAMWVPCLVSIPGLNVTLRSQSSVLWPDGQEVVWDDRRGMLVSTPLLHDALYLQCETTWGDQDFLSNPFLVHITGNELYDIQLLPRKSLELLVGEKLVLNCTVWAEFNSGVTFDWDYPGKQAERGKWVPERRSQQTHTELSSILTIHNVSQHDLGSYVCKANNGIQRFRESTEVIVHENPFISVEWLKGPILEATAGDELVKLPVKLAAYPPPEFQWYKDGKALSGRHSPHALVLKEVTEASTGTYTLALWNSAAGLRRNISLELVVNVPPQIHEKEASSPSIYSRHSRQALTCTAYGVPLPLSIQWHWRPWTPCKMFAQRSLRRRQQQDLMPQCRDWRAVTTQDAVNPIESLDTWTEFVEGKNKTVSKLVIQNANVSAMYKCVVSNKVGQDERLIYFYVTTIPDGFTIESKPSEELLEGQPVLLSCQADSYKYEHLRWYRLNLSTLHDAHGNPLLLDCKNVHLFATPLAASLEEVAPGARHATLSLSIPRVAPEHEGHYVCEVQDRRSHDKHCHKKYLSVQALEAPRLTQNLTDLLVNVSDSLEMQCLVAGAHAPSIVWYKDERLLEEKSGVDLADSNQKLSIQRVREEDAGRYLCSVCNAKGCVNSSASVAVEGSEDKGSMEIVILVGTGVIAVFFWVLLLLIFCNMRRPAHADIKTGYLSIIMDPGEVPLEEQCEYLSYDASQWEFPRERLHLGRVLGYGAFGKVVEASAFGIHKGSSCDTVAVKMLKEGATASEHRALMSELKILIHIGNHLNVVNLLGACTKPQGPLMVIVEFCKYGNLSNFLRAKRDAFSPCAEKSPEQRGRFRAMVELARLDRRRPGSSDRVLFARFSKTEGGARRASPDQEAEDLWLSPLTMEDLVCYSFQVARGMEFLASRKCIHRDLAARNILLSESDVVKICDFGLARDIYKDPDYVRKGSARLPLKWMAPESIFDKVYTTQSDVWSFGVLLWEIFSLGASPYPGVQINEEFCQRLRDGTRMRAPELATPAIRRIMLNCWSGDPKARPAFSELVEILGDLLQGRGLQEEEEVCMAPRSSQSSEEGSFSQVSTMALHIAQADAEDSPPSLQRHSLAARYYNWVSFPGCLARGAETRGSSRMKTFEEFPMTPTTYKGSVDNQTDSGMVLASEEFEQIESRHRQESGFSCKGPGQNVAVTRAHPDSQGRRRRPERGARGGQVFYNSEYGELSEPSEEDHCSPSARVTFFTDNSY
Macrophage colony-stimulating factor 1 receptor (Homo sapiens), sequence (P07333 whole entry): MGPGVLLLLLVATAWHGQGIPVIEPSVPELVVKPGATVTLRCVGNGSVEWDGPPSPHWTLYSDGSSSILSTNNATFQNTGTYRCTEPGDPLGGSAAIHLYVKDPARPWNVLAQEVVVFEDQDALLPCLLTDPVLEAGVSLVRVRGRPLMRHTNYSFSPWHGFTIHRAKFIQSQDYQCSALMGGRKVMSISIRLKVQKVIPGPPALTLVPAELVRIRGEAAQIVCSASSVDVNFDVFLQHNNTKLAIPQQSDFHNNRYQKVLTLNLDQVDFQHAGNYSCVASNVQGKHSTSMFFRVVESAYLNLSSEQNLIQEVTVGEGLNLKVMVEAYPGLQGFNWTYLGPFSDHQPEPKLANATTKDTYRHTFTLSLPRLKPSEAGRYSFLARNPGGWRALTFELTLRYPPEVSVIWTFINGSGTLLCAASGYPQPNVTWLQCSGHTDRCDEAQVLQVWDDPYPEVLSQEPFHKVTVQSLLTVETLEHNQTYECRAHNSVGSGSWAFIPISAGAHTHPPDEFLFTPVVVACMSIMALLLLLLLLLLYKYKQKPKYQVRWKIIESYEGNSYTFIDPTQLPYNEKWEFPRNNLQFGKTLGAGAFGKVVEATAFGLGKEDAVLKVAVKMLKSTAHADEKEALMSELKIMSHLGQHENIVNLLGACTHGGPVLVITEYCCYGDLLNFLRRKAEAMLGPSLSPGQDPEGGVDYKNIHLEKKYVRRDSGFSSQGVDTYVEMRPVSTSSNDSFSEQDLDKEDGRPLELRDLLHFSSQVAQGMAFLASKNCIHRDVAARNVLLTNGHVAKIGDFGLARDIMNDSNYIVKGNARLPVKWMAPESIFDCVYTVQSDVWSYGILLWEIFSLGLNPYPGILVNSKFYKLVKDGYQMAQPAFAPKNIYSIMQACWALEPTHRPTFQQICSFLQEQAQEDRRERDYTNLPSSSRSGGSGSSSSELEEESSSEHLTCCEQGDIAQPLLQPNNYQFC
Serine/threonine-protein kinase Nek7 (Homo sapiens), sequence (Q8TDX7 whole entry, looked up): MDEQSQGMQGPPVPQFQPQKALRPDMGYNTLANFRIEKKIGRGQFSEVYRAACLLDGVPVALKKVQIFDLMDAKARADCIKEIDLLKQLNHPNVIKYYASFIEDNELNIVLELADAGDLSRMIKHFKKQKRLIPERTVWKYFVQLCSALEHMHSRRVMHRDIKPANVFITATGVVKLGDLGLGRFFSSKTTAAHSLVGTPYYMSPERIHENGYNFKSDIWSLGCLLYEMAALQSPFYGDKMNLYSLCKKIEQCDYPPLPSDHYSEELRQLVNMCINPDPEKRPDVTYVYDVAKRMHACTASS

As a reminder, the inhibition is the change of the read-out against control, counted positive when it falls. As to `FC(F)(F)CNc1nccc(-c2cnn3ncccc23)n1`, the inhibition in experiment [1] turned out to be 0.44%; in [2], 2.31%; in [3], 0.95%; in experiment [4] it was 3.06%; in [5], 2.24%; in experiment [6], 0.83%. Further, the inhibition is 0.6% in experiment [7]; -1.64% in [8]; 1.79% in experiment [9]; 4.65% in experiment [10]; 0.64% in experiment [11]; 0.06% in experiment [12]. Besides, the inhibition in experiment [13] is 0.65%; in experiment [14], 3.92%; in experiment [15], 6%; in experiment [16] it was 2.05%; in experiment [17] it was 2.12%; in experiment [18], -4.71%. Moreover, the inhibition in [19] is 3.68%; in experiment [20], 0.85%.
